The target of assay [1] is T1, Tyrosine-protein kinase ITK/TSK (Homo sapiens) (UniProt Q08881).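 Note: values are mean percent inhibition of ITK from the GSK PKIS screen.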
T1 sequence (whole entry): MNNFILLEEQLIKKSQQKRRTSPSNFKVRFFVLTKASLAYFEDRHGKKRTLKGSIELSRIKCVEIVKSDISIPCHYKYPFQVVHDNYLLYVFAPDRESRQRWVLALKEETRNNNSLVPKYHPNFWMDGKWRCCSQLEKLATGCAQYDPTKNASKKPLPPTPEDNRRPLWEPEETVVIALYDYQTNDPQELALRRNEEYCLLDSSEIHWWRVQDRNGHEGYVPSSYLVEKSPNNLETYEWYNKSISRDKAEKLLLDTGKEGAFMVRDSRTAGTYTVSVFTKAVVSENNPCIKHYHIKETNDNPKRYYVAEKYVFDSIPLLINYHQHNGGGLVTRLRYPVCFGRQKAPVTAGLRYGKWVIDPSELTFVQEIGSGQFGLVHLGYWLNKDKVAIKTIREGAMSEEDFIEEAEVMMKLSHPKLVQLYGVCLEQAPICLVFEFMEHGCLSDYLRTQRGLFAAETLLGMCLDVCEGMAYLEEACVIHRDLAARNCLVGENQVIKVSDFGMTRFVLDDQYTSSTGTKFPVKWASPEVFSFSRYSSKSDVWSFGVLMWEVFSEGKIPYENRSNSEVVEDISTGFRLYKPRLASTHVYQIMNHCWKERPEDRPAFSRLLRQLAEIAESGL
The note with it: at 1 µM.

Assay [2] deals with Tyrosine-protein kinase JAK1 (Homo sapiens) (UniProt P23458). The note with it: at 0.1 µM.
Assay [3] shares this target. The note with it: at 1 µM.
Assay [4] has as its target Tyrosine-protein kinase JAK2 (Homo sapiens) (UniProt O60674). The note with it: at 0.1 µM.
The target is the same in assay [5]. The note with it: at 1 µM.
In assay [6] the target is T2, Tyrosine-protein kinase JAK3 (Homo sapiens) (UniProt P52333).
T2 sequence (whole entry): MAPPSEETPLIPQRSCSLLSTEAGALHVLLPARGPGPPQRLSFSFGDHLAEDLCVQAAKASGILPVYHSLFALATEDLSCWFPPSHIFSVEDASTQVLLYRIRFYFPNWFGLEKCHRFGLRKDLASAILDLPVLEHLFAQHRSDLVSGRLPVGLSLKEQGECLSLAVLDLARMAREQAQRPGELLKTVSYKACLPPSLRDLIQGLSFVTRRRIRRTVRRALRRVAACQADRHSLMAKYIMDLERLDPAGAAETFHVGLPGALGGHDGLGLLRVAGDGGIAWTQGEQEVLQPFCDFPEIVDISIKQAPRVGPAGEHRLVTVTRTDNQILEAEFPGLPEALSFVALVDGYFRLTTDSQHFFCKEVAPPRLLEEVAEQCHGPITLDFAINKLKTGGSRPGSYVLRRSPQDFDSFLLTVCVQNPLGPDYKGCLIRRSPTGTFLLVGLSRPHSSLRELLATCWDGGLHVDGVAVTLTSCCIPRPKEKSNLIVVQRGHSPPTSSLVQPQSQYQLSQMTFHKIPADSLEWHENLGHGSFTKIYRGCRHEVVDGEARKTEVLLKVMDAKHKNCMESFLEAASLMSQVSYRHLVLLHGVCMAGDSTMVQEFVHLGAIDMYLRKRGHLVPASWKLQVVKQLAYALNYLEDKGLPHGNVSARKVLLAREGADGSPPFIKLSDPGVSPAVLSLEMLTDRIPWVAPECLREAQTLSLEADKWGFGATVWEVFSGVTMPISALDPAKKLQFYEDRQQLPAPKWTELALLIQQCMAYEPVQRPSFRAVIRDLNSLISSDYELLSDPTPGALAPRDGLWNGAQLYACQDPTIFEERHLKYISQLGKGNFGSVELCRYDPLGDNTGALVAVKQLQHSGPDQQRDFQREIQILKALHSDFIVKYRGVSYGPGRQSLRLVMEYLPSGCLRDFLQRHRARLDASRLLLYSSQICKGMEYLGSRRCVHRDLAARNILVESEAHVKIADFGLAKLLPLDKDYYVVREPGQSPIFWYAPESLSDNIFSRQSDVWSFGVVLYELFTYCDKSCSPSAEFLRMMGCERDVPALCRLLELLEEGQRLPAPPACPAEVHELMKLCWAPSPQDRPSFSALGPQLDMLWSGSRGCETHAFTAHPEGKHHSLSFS
The note with it: at 0.1 µM.

The target in assay [7] is T2, Tyrosine-protein kinase JAK3 (Homo sapiens). The note with it: at 1 µM.
For assay [8], the target named is Vascular endothelial growth factor receptor 2 (Homo sapiens) (UniProt P35968). The note with it: at 0.1 µM.
The target is the same in assay [9]. To be noted: at 1 µM.
Assay [10] has as its target Mast/stem cell growth factor receptor Kit (Homo sapiens) (UniProt P10721). To be noted: at 1 µM.
The test system of assay [11] is Mast/stem cell growth factor receptor Kit (Homo sapiens), P10721 [D816V]. To be noted: at 0.1 µM.
Assay [12] has the same test system. To be noted: at 1 µM.
Assay [13] has as its system Mast/stem cell growth factor receptor Kit (Homo sapiens), P10721 [T670I]. To be noted: at 0.1 µM.
Assay [14] shares this test system. To be noted: at 1 µM.
Assay [15] relates to Mast/stem cell growth factor receptor Kit (Homo sapiens), P10721 [V560G]. The note with it: at 0.1 µM.
Assay [16] shares this test system. The note with it: at 1 µM.
In assay [17] the target is Tyrosine-protein kinase Lck (Homo sapiens) (UniProt P06239). To be noted: at 0.1 µM.
Assay [18] has the same target. The note with it: at 1 µM.
For assay [19], the target named is Leukocyte tyrosine kinase receptor (Homo sapiens) (UniProt P29376). The note with it: at 0.1 µM.
The target of assay [20] is Mast/stem cell growth factor receptor Kit (Homo sapiens) (UniProt P10721). To be noted: at 0.1 µM.
Chain of Mast/stem cell growth factor receptor Kit (Homo sapiens) (P10721 whole entry): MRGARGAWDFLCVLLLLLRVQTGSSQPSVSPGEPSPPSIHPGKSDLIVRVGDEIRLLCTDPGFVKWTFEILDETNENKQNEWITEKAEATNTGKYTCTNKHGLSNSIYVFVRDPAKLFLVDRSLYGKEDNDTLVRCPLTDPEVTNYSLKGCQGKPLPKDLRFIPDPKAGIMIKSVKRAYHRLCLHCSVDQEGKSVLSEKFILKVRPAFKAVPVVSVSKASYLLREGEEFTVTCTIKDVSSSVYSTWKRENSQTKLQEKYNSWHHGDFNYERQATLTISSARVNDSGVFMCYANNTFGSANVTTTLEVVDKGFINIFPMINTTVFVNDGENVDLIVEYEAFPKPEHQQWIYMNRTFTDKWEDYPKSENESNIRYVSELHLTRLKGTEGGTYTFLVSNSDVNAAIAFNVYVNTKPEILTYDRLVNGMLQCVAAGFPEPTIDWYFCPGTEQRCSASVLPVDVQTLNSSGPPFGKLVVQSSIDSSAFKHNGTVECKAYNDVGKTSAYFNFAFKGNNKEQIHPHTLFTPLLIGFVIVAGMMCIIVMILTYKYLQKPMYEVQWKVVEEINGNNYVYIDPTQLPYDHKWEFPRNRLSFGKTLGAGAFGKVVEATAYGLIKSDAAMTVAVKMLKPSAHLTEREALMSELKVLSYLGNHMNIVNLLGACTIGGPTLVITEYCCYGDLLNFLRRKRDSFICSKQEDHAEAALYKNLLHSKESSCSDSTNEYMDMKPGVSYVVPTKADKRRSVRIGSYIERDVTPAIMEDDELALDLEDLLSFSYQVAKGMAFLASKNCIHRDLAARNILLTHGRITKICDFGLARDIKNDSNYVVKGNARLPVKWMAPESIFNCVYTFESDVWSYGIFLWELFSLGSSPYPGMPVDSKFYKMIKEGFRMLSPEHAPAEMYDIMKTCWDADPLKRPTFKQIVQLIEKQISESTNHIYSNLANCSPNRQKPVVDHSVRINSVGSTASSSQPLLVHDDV

Chain of Mast/stem cell growth factor receptor Kit (Homo sapiens), P10721 [T670I] (P10721 whole entry T670I): as the sequence (P10721 whole entry) above, with T670I counted along it
Chain of Tyrosine-protein kinase JAK1 (Homo sapiens) (P23458 whole entry): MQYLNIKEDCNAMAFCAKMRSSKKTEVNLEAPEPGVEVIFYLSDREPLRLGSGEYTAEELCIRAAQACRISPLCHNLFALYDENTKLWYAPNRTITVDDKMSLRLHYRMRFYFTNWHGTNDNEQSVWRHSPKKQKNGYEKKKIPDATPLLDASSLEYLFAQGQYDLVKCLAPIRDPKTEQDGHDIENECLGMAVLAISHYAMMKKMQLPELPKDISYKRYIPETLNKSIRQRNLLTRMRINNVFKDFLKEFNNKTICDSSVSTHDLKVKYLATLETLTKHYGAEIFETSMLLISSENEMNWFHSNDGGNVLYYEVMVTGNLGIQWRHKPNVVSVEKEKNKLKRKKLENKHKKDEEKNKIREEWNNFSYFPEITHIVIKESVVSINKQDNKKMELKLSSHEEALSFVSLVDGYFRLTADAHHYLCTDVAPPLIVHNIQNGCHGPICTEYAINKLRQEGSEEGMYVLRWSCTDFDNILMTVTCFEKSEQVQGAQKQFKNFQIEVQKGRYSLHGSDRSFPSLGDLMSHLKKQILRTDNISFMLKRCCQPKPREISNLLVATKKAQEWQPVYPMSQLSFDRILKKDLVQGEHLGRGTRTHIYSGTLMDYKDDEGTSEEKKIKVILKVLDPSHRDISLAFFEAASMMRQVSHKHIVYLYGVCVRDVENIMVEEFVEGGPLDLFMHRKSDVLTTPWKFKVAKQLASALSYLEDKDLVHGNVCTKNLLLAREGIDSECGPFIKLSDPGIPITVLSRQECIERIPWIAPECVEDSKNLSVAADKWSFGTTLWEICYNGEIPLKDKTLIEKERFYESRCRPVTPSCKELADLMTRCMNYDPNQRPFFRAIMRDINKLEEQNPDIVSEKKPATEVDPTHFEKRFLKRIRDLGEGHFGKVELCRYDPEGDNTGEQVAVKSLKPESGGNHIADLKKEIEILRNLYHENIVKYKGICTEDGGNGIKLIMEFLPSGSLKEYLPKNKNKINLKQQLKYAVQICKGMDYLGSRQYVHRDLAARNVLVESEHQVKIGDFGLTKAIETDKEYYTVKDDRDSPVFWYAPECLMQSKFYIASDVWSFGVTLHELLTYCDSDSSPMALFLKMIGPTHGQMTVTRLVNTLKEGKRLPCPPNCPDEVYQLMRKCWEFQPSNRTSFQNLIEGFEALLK
Chain of Tyrosine-protein kinase Lck (Homo sapiens) (P06239 2-509 limits assumed): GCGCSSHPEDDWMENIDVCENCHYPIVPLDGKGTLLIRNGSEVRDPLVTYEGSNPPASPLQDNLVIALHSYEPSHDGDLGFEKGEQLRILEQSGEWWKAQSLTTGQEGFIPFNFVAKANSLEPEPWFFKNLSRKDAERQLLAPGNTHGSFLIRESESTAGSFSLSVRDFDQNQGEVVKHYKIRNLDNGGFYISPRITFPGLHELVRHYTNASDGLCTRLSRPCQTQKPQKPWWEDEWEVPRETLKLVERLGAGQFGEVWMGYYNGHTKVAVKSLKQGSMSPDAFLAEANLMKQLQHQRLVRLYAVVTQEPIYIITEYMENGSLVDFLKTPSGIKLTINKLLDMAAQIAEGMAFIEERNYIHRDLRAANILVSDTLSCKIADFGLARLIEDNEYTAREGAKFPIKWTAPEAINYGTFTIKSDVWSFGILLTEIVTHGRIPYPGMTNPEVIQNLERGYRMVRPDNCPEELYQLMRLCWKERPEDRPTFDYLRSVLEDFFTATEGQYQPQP
Chain of Leukocyte tyrosine kinase receptor (Homo sapiens) (P29376 whole entry): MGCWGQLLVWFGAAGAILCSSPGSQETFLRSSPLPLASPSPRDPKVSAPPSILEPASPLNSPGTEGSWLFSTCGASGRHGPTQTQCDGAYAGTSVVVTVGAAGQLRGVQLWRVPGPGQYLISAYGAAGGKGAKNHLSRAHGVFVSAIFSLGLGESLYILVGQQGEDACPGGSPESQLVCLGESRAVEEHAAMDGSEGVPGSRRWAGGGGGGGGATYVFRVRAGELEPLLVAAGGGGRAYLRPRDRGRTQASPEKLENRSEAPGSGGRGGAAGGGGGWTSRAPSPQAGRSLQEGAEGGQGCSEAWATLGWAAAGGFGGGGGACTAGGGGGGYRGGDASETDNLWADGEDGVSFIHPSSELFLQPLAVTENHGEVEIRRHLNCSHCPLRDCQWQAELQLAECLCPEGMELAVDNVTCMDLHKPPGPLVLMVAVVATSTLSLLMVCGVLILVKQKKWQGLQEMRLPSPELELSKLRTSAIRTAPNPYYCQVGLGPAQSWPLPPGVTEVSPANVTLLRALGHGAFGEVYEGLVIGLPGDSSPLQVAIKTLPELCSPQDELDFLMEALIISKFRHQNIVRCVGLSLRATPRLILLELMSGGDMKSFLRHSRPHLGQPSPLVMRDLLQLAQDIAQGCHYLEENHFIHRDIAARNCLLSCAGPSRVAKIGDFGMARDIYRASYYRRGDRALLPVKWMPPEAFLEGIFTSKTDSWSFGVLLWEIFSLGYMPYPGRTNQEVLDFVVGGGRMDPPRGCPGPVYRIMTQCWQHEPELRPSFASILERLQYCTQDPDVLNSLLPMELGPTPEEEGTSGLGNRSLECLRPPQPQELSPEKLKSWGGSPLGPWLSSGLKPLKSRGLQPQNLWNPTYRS
Chain of Mast/stem cell growth factor receptor Kit (Homo sapiens), P10721 [D816V] (P10721 whole entry D816V): as the sequence (P10721 whole entry) above, with D816V counted along it
Chain of Mast/stem cell growth factor receptor Kit (Homo sapiens), P10721 [V560G] (P10721 whole entry V560G): as the sequence (P10721 whole entry) above, with V560G counted along it
Chain of Vascular endothelial growth factor receptor 2 (Homo sapiens) (P35968 whole entry): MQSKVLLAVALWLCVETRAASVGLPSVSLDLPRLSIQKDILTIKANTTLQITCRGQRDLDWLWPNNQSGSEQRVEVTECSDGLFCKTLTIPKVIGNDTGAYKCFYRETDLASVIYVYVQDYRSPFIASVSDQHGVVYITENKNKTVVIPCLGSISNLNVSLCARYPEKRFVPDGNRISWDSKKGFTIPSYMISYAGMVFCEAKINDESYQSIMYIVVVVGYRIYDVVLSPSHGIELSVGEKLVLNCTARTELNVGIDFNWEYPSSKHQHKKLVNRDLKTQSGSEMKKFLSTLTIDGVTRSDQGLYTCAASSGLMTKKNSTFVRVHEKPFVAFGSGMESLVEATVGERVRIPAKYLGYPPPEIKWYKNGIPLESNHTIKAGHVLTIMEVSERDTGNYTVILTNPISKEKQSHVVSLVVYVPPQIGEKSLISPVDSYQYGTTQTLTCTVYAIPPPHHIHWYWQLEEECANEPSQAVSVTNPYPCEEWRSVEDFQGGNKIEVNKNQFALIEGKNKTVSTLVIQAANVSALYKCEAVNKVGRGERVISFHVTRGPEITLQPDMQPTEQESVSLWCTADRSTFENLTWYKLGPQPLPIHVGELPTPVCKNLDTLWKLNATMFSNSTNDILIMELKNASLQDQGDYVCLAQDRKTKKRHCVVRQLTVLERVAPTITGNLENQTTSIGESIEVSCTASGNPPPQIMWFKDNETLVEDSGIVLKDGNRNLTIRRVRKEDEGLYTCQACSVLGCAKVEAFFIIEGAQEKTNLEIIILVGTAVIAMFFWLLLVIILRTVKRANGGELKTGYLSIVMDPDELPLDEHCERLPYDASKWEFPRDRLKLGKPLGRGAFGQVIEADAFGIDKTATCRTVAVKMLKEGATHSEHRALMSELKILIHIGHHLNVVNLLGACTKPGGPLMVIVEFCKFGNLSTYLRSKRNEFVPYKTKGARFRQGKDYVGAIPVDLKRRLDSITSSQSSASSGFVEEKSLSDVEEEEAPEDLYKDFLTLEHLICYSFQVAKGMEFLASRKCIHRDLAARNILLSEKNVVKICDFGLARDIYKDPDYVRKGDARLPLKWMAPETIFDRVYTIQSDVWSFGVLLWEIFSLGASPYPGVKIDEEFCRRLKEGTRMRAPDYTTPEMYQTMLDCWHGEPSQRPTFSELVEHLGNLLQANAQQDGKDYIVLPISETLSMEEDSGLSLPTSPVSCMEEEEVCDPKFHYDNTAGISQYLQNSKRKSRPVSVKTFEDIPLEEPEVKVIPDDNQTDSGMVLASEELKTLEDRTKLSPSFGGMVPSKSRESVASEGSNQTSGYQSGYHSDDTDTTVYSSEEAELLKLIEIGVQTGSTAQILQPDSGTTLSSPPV

Broadly, the inhibition is the drop in the measured response relative to a control, in per cent. Regarding `O=C1Nc2ccccc2/C1=C/Nc1ccc2[nH]c(=O)[nH]c2c1`, the inhibition in assay [1] is 5.35%; in [2], 3.96%; in assay [3], 20.8%; in [4] it was 1.12%; in assay [5], 1.93%; in [6], -1.44%. Also, the inhibition in assay [7] is 8.66%; in [8], 13.7%; in [9] it was 48.1%; in assay [10], 84.4%; in assay [11] it was 3.67%; in assay [12], 10.1%. The inhibition was 13.6% in assay [13]; 71.7% in assay [14]; -0.78% in assay [15]; 21.8% in assay [16]; 3.64% in assay [17]; 11.9% in assay [18]. The inhibition in [19] was determined as 5.48%.

Consider `Cc1ccc2c(-c3ccnc(Nc4cccc(C(F)(F)F)c4)n3)c(-c3ccccc3)nn2n1`, for which the inhibition in assay [1] was 1.69%; in [2], 6.27%; in assay [3] it was 4.74%; in assay [4], 1.01%; in assay [5], 2.03%; in assay [6], -1.71%. In addition, the inhibition was -2.26% in assay [7]; 17.7% in assay [8]; 69.3% in [9]; 9.72% in assay [20]; 47.6% in assay [10]; 0.01% in assay [11]. For the same molecule, the inhibition in assay [12] worked out at 6.47%; in assay [13], 2.51%; in [14], 3.44%; in assay [15] it was 2.8%; in [16] it was 10.7%; in assay [17] it was 8.54%. Moreover, the inhibition worked out at 42% in assay [18] and 4.14% in assay [19].

Regarding `CN(c1ccc(NC(=O)Nc2ccc(OC(F)(F)F)cc2)cc1)c1ccnc(Nc2cccc(S(N)(=O)=O)c2)n1`, the inhibition in [1] is 67.3%; in [2], 2.28%; in assay [3], 12.8%; in assay [4], 0.3%; in assay [5], 1.31%; in assay [6], -2.38%. Besides, the inhibition in [7] was -1.69%; in assay [8] it was 78.8%; in assay [9], 99.6%; in assay [20] it was 37.5%; in assay [10], 95.3%; in assay [11], 3.73%. Also, the inhibition is 2.45% in [12]; 22.9% in [13]; 89.9% in assay [14]; 37.6% in [15]; 93.4% in [16]; 33.7% in assay [17]. In addition, the inhibition in assay [18] was 80.1%; in assay [19], 2.69%.

On to `NS(=O)(=O)c1ccc(NC=C2C(=O)Nc3ccc4ncsc4c32)cc1`, for which the inhibition in [1] came out at 15.1%; in assay [2] it was 9.37%; in assay [3], 50.7%; in assay [4] it was 2.72%; in [5], 23.6%; in [6], 22.7%. The inhibition in assay [7] came to 63.7%; in assay [8] it was 60.5%; in [9], 71%; in [20] it was 68.4%; in assay [10], 94.3%; in [11] it was 8.42%. Moreover, the inhibition in [12] came to 31%; in assay [13], 19.8%; in [14] it was 67.2%; in [15], 1.8%; in [16], 32%; in assay [17] it was 5.47%. Further, the inhibition in assay [18] amounted to 30.9%; in assay [19], 4.74%.

As to `Cc1cc(-c2ccccn2)cc(C)c1/C=C/c1cncc(-c2nn[nH]n2)c1`, the inhibition in assay [1] turned out to be 0.66%; in [2], 4.47%; in assay [3] it was 3.3%; in [4] it was 2.08%; in assay [5] it was 2.43%; in [6], 0.16%. The inhibition in [7] stood at 0.72%; in [8], 3.45%; in [9], 14.2%; in assay [20] it was 4.89%; in assay [10] it was 6.45%; in [11], 0.82%. For the same molecule, the inhibition in assay [12] was -1.39%; in [13] it was 5.04%; in [14] it was 0.22%; in [15], -3.07%; in assay [16], -1.86%; in assay [17] it was 4.47%. For the same molecule, the inhibition stood at 12.1% in assay [18] and 4.42% in [19].

Consider `CCOc1nccc2c1nc(-c1nonc1N)n2CC`, for which the inhibition in [1] was found to be 3.31%; in assay [2] it was 6.31%; in assay [3] it was 18.7%; in assay [4] it was 1.55%; in assay [5], 1.18%; in assay [6], 0.47%. In addition, the inhibition was 4.71% in assay [7]; 9.84% in assay [8]; 23.8% in [9]; 3.38% in [20]; 10.2% in [10]; -2.27% in assay [11]. The inhibition amounted to 3.77% in assay [12]; 4.03% in [13]; 6.04% in assay [14]; 4.82% in assay [15]; 7.59% in assay [16]; 1.92% in assay [17]. For the same molecule, the inhibition in assay [18] worked out at 3.61%; in [19] it was 1.89%.

The record behind these values is ChEMBL document CHEMBL1961873, “Compounds: GSK PKIS; Assays: Nanosyn kinase panel” (2012).
